For 18 compounds, growth results are on record in PubChem BioAssay (NCI).

The panel holds about 83,000 compounds, 20% with a hit somewhere; the sample as a whole holds those more often.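 Cell lines were cultured in 96-well plates, exposed to a single compound concentration, and assessed for percent growth 48 hours later.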 Values without a mark were called inactive. Activity calls are given as the source filed them. Rule for the calls: active = growth percent below 10; inactive = the rest.

Some test systems named below: DU-145 prostate; K-562 leukemia; MALME-3M melanoma; MDA-MB-231 breast; SF-268 CNS; SF-539 CNS; UACC-257 melanoma; M14 melanoma; RXF 393 renal; SF-295 CNS.
What all share (assay): NCI-60 one-dose screen, 48 h (100 = growth as untreated, 0 = no growth, -100 = all killed)
Holding throughout (conditions): 10 µM unless noted

Take `Cc1[nH]n(C(=S)Nc2nc3cc(Cl)c(F)cc3s2)c(=O)c1N=Nc1ccc(F)c(Cl)c1`: the growth was 154% with DU-145 prostate; 89.5% in the experiment with K-562 leukemia; 139% in the experiment on MALME-3M melanoma; 93.5% in the experiment with MDA-MB-231 breast; 90% in the experiment with SF-268 CNS; 108% in the experiment with SF-539 CNS. In addition, the figures for the growth with UACC-257 melanoma and with M14 melanoma were -34.2% (active) and 114%, respectively.
Turning to `Cc1nnc(-c2cc3c(ccc4ccccc43)oc2=O)c2cn(-c3ccc(Cl)cc3)nc12`, the growth was 107% in the experiment with DU-145 prostate; 80.6% with K-562 leukemia; 77.5% in the experiment with MDA-MB-231 breast; 103% in the experiment on RXF 393 renal; 87.3% with SF-268 CNS; 95.9% with SF-295 CNS. Further, the growth is 114% in the experiment on SF-539 CNS, 109% with UACC-257 melanoma and 98.1% with M14 melanoma.
Consider `CC1(C)NC(=S)NC1=O`, for which the growth with DU-145 prostate is 116%; with K-562 leukemia it was 89%; in the experiment on MALME-3M melanoma, 106%; with RXF 393 renal, 105%; with SF-268 CNS it was 111%; in the experiment with SF-295 CNS, 95.7%. Also, the growth in the experiment on SF-539 CNS was 111%; in the experiment with UACC-257 melanoma it was 106%; in the experiment on M14 melanoma, 98.5%.
`O=[N+]([O-])c1ccc(-c2ncc(-c3ccc(O)cc3O)[nH]2)cc1`: the growth in the experiment with DU-145 prostate was 143%; in the experiment with K-562 leukemia, 95.6%; in the experiment with MALME-3M melanoma, 218%; in the experiment with MDA-MB-231 breast, 104%; in the experiment on SF-268 CNS, 101%; in the experiment on SF-539 CNS, 118%. Also, the growth in the experiment with UACC-257 melanoma was -43.6% (active); with M14 melanoma it was 135%.
`O=C(/C=C1\C(=O)N(Cc2ccc([N+](=O)[O-])cc2)c2ccccc21)c1ccc(OCCN2CCCCC2)cc1`: the growth with DU-145 prostate is -35.3% (active); with K-562 leukemia it was -35.2% (active); with MDA-MB-231 breast it was -60.8% (active); in the experiment with RXF 393 renal it was -90.7% (active); in the experiment with SF-268 CNS, -35.4% (active); with SF-295 CNS, 49.7%. In addition, the growth with SF-539 CNS was -84.6% (active); with UACC-257 melanoma it was -4.94% (active).
For `O=S(=O)(O)c1ccc2c(c1)Sc1cc(S(=O)(=O)O)ccc1O2`, the growth with DU-145 prostate is 116%; in the experiment with K-562 leukemia it was 100%; in the experiment on MDA-MB-231 breast it was 101%; in the experiment with RXF 393 renal, 116%; in the experiment on SF-268 CNS, 112%; in the experiment on SF-295 CNS, 103%. Moreover, the growth with SF-539 CNS was 117%; in the experiment on UACC-257 melanoma, 108%; in the experiment with M14 melanoma it was 107%.
For the compound `COc1ccc(CN2C(=O)/C(=C\C(=O)c3ccc(OCCN4CCCCC4)cc3)c3ccccc32)cc1`, the growth in the experiment on DU-145 prostate is 66%; in the experiment on K-562 leukemia, 2.32% (active); in the experiment on MDA-MB-231 breast it was 84.8%; in the experiment on RXF 393 renal, 61.7%; with SF-268 CNS it was 82.7%; in the experiment on SF-295 CNS, 91.5%. Also, the growth is 86.4% in the experiment with SF-539 CNS, 99% in the experiment with UACC-257 melanoma and 72.1% with M14 melanoma.
As for `COc1cccc(Cn2cc3c(c2)-c2oncc2CC3)c1`, the growth with DU-145 prostate was 11.3%; with K-562 leukemia, 13.6%; with MDA-MB-231 breast, 5.68% (active); with RXF 393 renal, 8.73% (active); in the experiment on SF-268 CNS it was 37.6%; with SF-295 CNS, -29.1% (active). For the same compound, the growth in the experiment on SF-539 CNS is -7.13% (active); in the experiment with UACC-257 melanoma, 73.1%; in the experiment with M14 melanoma, 12.5%.
For the compound `O=C(/C=C1\C(=O)N(Cc2ccccc2)c2ccccc21)c1ccc(OCCN2CCCCC2)cc1`, the growth in the experiment on DU-145 prostate is 47.5%; with K-562 leukemia, 2.2% (active); in the experiment with MDA-MB-231 breast, 45.9%; with RXF 393 renal it was 0.729% (active); in the experiment with SF-268 CNS, 73.9%; with SF-295 CNS, 85.6%. For the same compound, the results for the growth with SF-539 CNS, with UACC-257 melanoma and in the experiment with M14 melanoma were 51.9%, 76.8% and 37.9%, respectively.
`CCCCCCCCCCCCCCCCCC1=NCCN1CS(=O)(=O)O`: the growth in the experiment on DU-145 prostate was 33.7%; in the experiment on K-562 leukemia it was -10.9% (active); in the experiment with MDA-MB-231 breast, -15.8% (active); with RXF 393 renal, 69.9%; in the experiment with SF-268 CNS, -24.5% (active); in the experiment on SF-295 CNS, 74.6%. The figures for the growth with SF-539 CNS, with UACC-257 melanoma and with M14 melanoma were 61.2%, 91.8% and 34.6%, respectively.
Turning to `O=C1c2cc([N+](=O)[O-])ccc2-c2cc(Cl)c(NC(=O)C(F)(F)F)cc21`, the growth in the experiment on DU-145 prostate was 112%; in the experiment on K-562 leukemia, 88.6%; in the experiment with MDA-MB-231 breast, 109%; in the experiment on RXF 393 renal, 87.5%; in the experiment on SF-268 CNS, 107%; with SF-295 CNS, 111%. In addition, the growth in the experiment with SF-539 CNS is 95.4%; with UACC-257 melanoma, 128%; in the experiment on M14 melanoma, 110%.
With `O=C(N/N=C\c1ccc(-c2ccc(Br)cc2)o1)c1cc2oc(-c3cccc(C(F)(F)F)c3)cc2[nH]1`, the growth with DU-145 prostate was 126%; in the experiment on K-562 leukemia it was 90.2%; in the experiment on MALME-3M melanoma, 97.1%; in the experiment on MDA-MB-231 breast it was 111%; in the experiment with SF-268 CNS, 87.7%; in the experiment on SF-539 CNS it was 97.9%. The figures for the growth with UACC-257 melanoma and in the experiment on M14 melanoma were -48.2% (active) and 117%, respectively.
As for `C[C@@H](c1ccc2c(c1)[nH]c1ccc(Cl)cc12)c1nc2ccccc2[nH]1`, the growth in the experiment with DU-145 prostate was 103%; in the experiment with K-562 leukemia it was 82%; in the experiment on MDA-MB-231 breast, 88.1%; in the experiment on RXF 393 renal, 105%; in the experiment with SF-268 CNS, 87.3%; with SF-295 CNS, 93.5%. Also, the growth is 98.7% with SF-539 CNS, 106% with UACC-257 melanoma and 111% with M14 melanoma.
In the case of `COc1ccc(/C=C2\SC(=O)N(Cc3cc(=O)oc4ccc(OC)cc34)C2=O)cc1`, the growth in the experiment with DU-145 prostate is 91.3%; in the experiment with K-562 leukemia, 54.2%; in the experiment on MDA-MB-231 breast, 83.1%; in the experiment with RXF 393 renal, 110%; with SF-268 CNS it was 88.8%; in the experiment on SF-295 CNS, 82.7%. For the same compound, the growth is 89.6% with SF-539 CNS and 100% with UACC-257 melanoma.
Turning to `COc1ccc(Cn2cc3c(c2-c2ccc(O)cc2)CCc2cnoc2-3)cc1`, the growth in the experiment with DU-145 prostate was 20.2%; in the experiment with K-562 leukemia it was 12%; in the experiment with MDA-MB-231 breast it was 18%; with RXF 393 renal, 6.55% (active); with SF-268 CNS, 45.5%; in the experiment with SF-295 CNS it was -24.6% (active). For the same compound, the growth in the experiment on SF-539 CNS is -16.2% (active); in the experiment with UACC-257 melanoma, 70.8%; in the experiment on M14 melanoma, 9.96% (active).
`COc1ccc(C2=NN(C(=O)c3cc(-c4ccc(C)cc4)nc4ccccc34)C(c3cc(-c4ccccc4)nn3-c3ccccc3)C2)cc1` (stereo unspecified): the growth with DU-145 prostate is 91.2%; in the experiment with K-562 leukemia, 84.1%; with MDA-MB-231 breast it was 99.1%; in the experiment with RXF 393 renal, 95.2%; in the experiment on SF-268 CNS, 77.1%; in the experiment on SF-295 CNS, 86.7%. For the same compound, the growth in the experiment on SF-539 CNS is 105%; in the experiment on UACC-257 melanoma it was 96.8%; in the experiment on M14 melanoma, 83.4%.
Take `CCCCCN1CCN(C(CC(=O)c2ccccc2)C(=O)c2ccccc2)CC1` (stereo unspecified): the growth in the experiment on DU-145 prostate is 69.1%; in the experiment on K-562 leukemia, 11.2%; in the experiment with MALME-3M melanoma, 50.4%; with RXF 393 renal, 111%; in the experiment on SF-268 CNS, 91.5%; in the experiment on SF-295 CNS, 105%. For the same compound, the growth is 110% with SF-539 CNS, 107% with UACC-257 melanoma and 97.6% with M14 melanoma.
Regarding `COc1ccc2c(c1)/C(=C/c1c(-c3cc(OC)c(OC)c(OC)c3)nc3sccn13)C(=O)N2`, the growth in the experiment with DU-145 prostate is 88%; with K-562 leukemia it was 87.3%; in the experiment on MDA-MB-231 breast, 66.1%; with RXF 393 renal, 82.4%; with SF-268 CNS it was 107%; in the experiment with SF-295 CNS it was 93.2%. Further, the results for the growth with SF-539 CNS and in the experiment with UACC-257 melanoma were 91.9% and 101%, respectively.
